# Values joined by “and” are separate entries in the source; they are usually repeats but may differ in a detail not shown here. Equal entries are not always repeated. About 79,000 compounds went through this panel and 15% of them were active in at least one assay; those are over-represented in the sample as a whole. Where a structure was tested more than once in an assay, its records may differ in their call. Active and inactive are the calls of the source. Cut-off read from the data, not from the text of the source: active = growth inhibition above about 70%; inactive = the rest. Where a SMILES comes first, the peptide text is derived from it. The star is where a group is joined. Boc = CC(C)(C)OC(=O)*; Bn = c1ccc(C*)cc1
# How the values were obtained:
# [1] = NCI Yeast Anticancer Drug Screen. Data for the rad50 strain (AID 155);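 note: 0% = growth of vehicle-only cultures of the same strain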; details: S. cerevisiae rad50 strain growth inhibition, stronger effect = higher value
# In short: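 Growth of the mutant yeast was measured after compound exposure and referenced to vehicle-treated cultures.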
# [2] = NCI Yeast Anticancer Drug Screen. Data for the mec2-1 strain (AID 157); details: S. cerevisiae mec2-1 strain, stronger effect = higher value
# In short: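 Cells of the genetically defined mec2-1 yeast strain are incubated with test compound. Inhibition of growth is calculated against vehicle-treated controls.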
# [3] = NCI Yeast Anticancer Drug Screen. Data for the sgs1 mgt1 strain (AID 161);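 note: 0% = growth of cultures given vehicle only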; details: S. cerevisiae sgs1 mgt1 strain, stronger effect = higher value
# In short: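 Test agents were incubated with a DNA-repair-mutant yeast strain. Growth was then read and compared against vehicle-treated controls.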
# [4] = NCI Yeast Anticancer Drug Screen. Data for the cln2 rad14 strain (AID 165);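 note: 0% = growth equal to vehicle treated cultures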; details: S. cerevisiae cln2 rad14 strain, stronger effect = higher value
# In short: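 The screen exposed genetically defined yeast (cln2 rad14) to test compounds and scored growth inhibition relative to vehicle-treated controls.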
# [5] = NCI Yeast Anticancer Drug Screen. Data for the bub3 strain (AID 167); details: S. cerevisiae bub3 mutant strain, stronger effect = higher value
# In short: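 Whole-cell yeast assay. The mutant strain was incubated with compounds, and growth inhibition was determined by comparison with vehicle-treated cells.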
# [6] = NCI Yeast Anticancer Drug Screen. Data for the mlh1 rad18 strain (AID 175); details: S. cerevisiae mlh1 rad18 strain growth inhibition, stronger effect = higher value
# In short: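 Compound-treated yeast growth, normalised to vehicle controls. Strain bears defined DNA repair mutations.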
# [7] = at 5.0 µM (retest, dose inferred, filed as 0.5)
# [8] = at 50.0 µM (retest, dose inferred, filed as 5.0)
smiles,measurement,setting,value
O=C(/C=C/c1ccccc1)c1ccc(N=Cc2ccccc2)cc1,growth inhibition,[1]; [7],-37% (inactive)
same,growth inhibition,[1]; [8],30% (inactive)
same,growth inhibition,[2]; [7],6% (inactive)
same,growth inhibition,[2]; [8],21% (inactive)
same,growth inhibition,[3]; [7],2% (inactive)
same,growth inhibition,[3]; [8],68% (inactive)
same,growth inhibition,[4]; [7],1% (inactive)
same,growth inhibition,[4]; [8],6% (inactive)
same,growth inhibition,[5]; [7],7% (inactive)
same,growth inhibition,[5]; [8],54% (inactive)
same,growth inhibition,[6]; [7],8% (inactive)
same,growth inhibition,[6]; [8],38% (inactive)
CC(C)(C)C(=O)CC(c1ccccc1)c1ccccc1,growth inhibition,[1]; [7],11% (inactive)
same,growth inhibition,[1]; [8],20% (inactive)
same,growth inhibition,[2]; [7],-1% (inactive)
same,growth inhibition,[2]; [8],3% (inactive)
same,growth inhibition,[4]; [7],12% (inactive)
same,growth inhibition,[4]; [8],0% (inactive)
same,growth inhibition,[5]; [7],10% (inactive)
same,growth inhibition,[5]; [8],22% (inactive)
same,growth inhibition,[6]; [7],-13% (inactive)
same,growth inhibition,[6]; [8],9% (inactive)
O=Cc1ccc(O)c(O)c1O,growth inhibition,[1]; [7],-7% (inactive)
same,growth inhibition,[1]; [8],66% (inactive)
same,growth inhibition,[2]; [7],-3% (inactive)
same,growth inhibition,[2]; [8],54% (inactive)
same,growth inhibition,[3]; [7],-6% (inactive)
same,growth inhibition,[3]; [8],35% (inactive)
same,growth inhibition,[4]; [7],0% (inactive)
same,growth inhibition,[4]; [8],36% (inactive)
same,growth inhibition,[5]; [7],9% (inactive)
same,growth inhibition,[5]; [8],73% (active)
same,growth inhibition,[6]; [7],-30% (inactive)
same,growth inhibition,[6]; [8],86% (active)
O=C1C=CC2C3C(=O)N(c4ccccc4)C(=O)C3C1N2Cc1ccccc1 (centres undefined),growth inhibition,[1]; [7],18% (inactive)
same,growth inhibition,[1]; [8],48% (inactive)
same,growth inhibition,[2]; [7],18% (inactive)
same,growth inhibition,[2]; [8],58% (inactive)
same,growth inhibition,[4]; [7],21% (inactive)
same,growth inhibition,[4]; [8],56% (inactive)
same,growth inhibition,[4]; at 50.0 µM,43.2% (inactive)
same,growth inhibition,[5]; [7],24% (inactive)
same,growth inhibition,[5]; [8],78% (active)
same,growth inhibition,[5]; at 50.0 µM,61.9% (inactive)
same,growth inhibition,[6]; [7],51% (inactive)
same,growth inhibition,[6]; [8],79% (active)
Oc1ccc(Cc2cccc(Cl)c2)c(O)c1,growth inhibition,[1]; [7],-1% (inactive)
same,growth inhibition,[1]; [8],92% (active)
same,growth inhibition,[2]; [7],-7% (inactive)
same,growth inhibition,[2]; [8],96% (active)
same,growth inhibition,[3]; [7],-4% (inactive)
same,growth inhibition,[3]; [8],97% (active)
same,growth inhibition,[4]; [7],4% (inactive)
same,growth inhibition,[4]; [8],98% (active)
same,growth inhibition,[5]; [7],0% (inactive)
same,growth inhibition,[5]; [8],92% (active)
same,growth inhibition,[6]; [7],-3% (inactive)
same,growth inhibition,[6]; [8],90% (active)
CN(C)CC1CCCC(CN(C)C)C1=O (centres undefined),growth inhibition,[1]; at 50.0 µM,-13.4% (inactive) and -21.9% (inactive)
same,growth inhibition,[2]; at 50.0 µM,26.9% (inactive) and -9.95% (inactive)
same,growth inhibition,[3]; at 50.0 µM,-16% (inactive) and -39.5% (inactive)
same,growth inhibition,[4]; at 50.0 µM,33% (inactive) and -30.4% (inactive)
same,growth inhibition,[5]; at 50.0 µM,-16.1% (inactive) and -22.1% (inactive)
same,growth inhibition,[6]; at 50.0 µM,-2% (inactive) and -13.8% (inactive)
CC(=O)O[C@H]1C(=O)[C@@]2(C)C(C(OC(=O)c3ccccc3)[C@]3(O)CC(OC(=O)[C@H](OC(=O)CCC(=O)O)C(NC(=O)c4ccccc4)c4ccccc4)C(C)=C1C3(C)C)C1(OC(C)=O)COC1C[C@@H]2O (some centres undefined),growth inhibition,[1]; at 50.0 µM,12.9% (inactive) and 26.6% (inactive)
same,growth inhibition,[2]; at 50.0 µM,10.1% (inactive) and 18.2% (inactive)
same,growth inhibition,[3]; at 50.0 µM,-19.2% (inactive) and -19.7% (inactive)
same,growth inhibition,[4]; at 50.0 µM,-15.8% (inactive) and -13.2% (inactive)
same,growth inhibition,[5]; at 50.0 µM,-6.95% (inactive) and -15.3% (inactive)
CC(=O)Nc1ccc(/C=N/NC(=S)NCC(C)C)cc1,growth inhibition,[1]; [7],4% (inactive)
same,growth inhibition,[1]; [8],10% (inactive)
same,growth inhibition,[2]; [7],2% (inactive)
same,growth inhibition,[2]; [8],3% (inactive)
same,growth inhibition,[3]; [7],-1% (inactive)
same,growth inhibition,[3]; [8],7% (inactive)
same,growth inhibition,[4]; [7],11% (inactive)
same,growth inhibition,[4]; [8],-8% (inactive)
same,growth inhibition,[5]; [7],5% (inactive)
same,growth inhibition,[5]; [8],9% (inactive)
same,growth inhibition,[6]; [7],-1% (inactive)
same,growth inhibition,[6]; [8],-4% (inactive)
Cc1ccc(S(=O)(=O)NC(C(=O)O)C(C)C)cc1 (centres undefined),growth inhibition,[1]; at 50.0 µM,11.5% (inactive) and -39.5% (inactive)
same,growth inhibition,[2]; at 50.0 µM,3.75% (inactive) and -12.9% (inactive)
same,growth inhibition,[3]; at 50.0 µM,-8.8% (inactive) and -51.1% (inactive)
same,growth inhibition,[4]; at 50.0 µM,-1.2% (inactive) and -20.2% (inactive)
same,growth inhibition,[5]; at 50.0 µM,35% (inactive) and -16.2% (inactive)
same,growth inhibition,[6]; at 50.0 µM,0.45% (inactive) and -18.9% (inactive)
O=[N+]([O-])c1ccc2nc3ccccc3[n+]([O-])c2c1,growth inhibition,[1]; [7],25% (inactive)
same,growth inhibition,[1]; [8],99% (active)
same,growth inhibition,[2]; [7],19% (inactive)
same,growth inhibition,[2]; [8],99% (active)
same,growth inhibition,[3]; [7],33% (inactive)
same,growth inhibition,[3]; [8],100% (active)
same,growth inhibition,[4]; [7],-1% (inactive)
same,growth inhibition,[4]; [8],99% (active)
same,growth inhibition,[5]; [7],50% (inactive)
same,growth inhibition,[5]; [8],100% (active)
same,growth inhibition,[6]; [7],38% (inactive)
same,growth inhibition,[6]; [8],99% (active)
CCCOC(=O)c1ccc(OCC)cc1,growth inhibition,[1]; at 50.0 µM,22.4% (inactive) and -20.6% (inactive)
same,growth inhibition,[2]; at 50.0 µM,8.2% (inactive) and -9.8% (inactive)
same,growth inhibition,[3]; at 50.0 µM,12.6% (inactive) and 3.1% (inactive)
same,growth inhibition,[4]; at 50.0 µM,-8% (inactive) and -42.6% (inactive)
same,growth inhibition,[5]; at 50.0 µM,-11.2% (inactive) and -16.6% (inactive)
same,growth inhibition,[6]; at 50.0 µM,15.2% (inactive) and -23.6% (inactive)
CNC(=O)C(CC(C)C)NC(=O)C(C)NC(=O)C(Cc1ccc(OCc2ccccc2)cc1)NC(=O)C(COCc1ccccc1)NC(=O)OC(C)(C)C (centres undefined) (Boc-S(Bn)Y(Bn)AL-NHMe; configuration not given here),growth inhibition,[1]; at 50.0 µM,-7.2% (inactive) and -29.6% (inactive)
same,growth inhibition,[2]; at 50.0 µM,-17.5% (inactive) and -21.1% (inactive)
same,growth inhibition,[3]; at 50.0 µM,-20.1% (inactive) and -17% (inactive)
same,growth inhibition,[4]; at 50.0 µM,17.1% (inactive) and 6.9% (inactive)
same,growth inhibition,[5]; at 50.0 µM,25% (inactive) and -1.35% (inactive)
same,growth inhibition,[6]; at 50.0 µM,1.1% (inactive) and -0.25% (inactive)
O=C(O)/C=C\C(=O)NNc1ccccc1,growth inhibition,[1]; [7],12% (inactive)
same,growth inhibition,[1]; [8],96% (active)
same,growth inhibition,[2]; [7],-2% (inactive)
same,growth inhibition,[2]; [8],95% (active)
same,growth inhibition,[3]; [7],5% (inactive)
same,growth inhibition,[3]; [8],98% (active)
same,growth inhibition,[4]; [7],10% (inactive)
same,growth inhibition,[4]; [8],82% (active)
same,growth inhibition,[5]; [7],14% (inactive)
same,growth inhibition,[5]; [8],99% (active)
same,growth inhibition,[6]; [7],-7% (inactive)
same,growth inhibition,[6]; [8],94% (active)
CCCCCCCCCC(=O)CCCCCCCCC,growth inhibition,[1]; [7],48% (inactive)
same,growth inhibition,[1]; [8],7% (inactive)
same,growth inhibition,[2]; [7],30% (inactive)
same,growth inhibition,[2]; [8],8% (inactive)
same,growth inhibition,[3]; [7],44% (inactive)
same,growth inhibition,[3]; [8],14% (inactive)
same,growth inhibition,[4]; [7],22% (inactive)
same,growth inhibition,[4]; [8],11% (inactive)
same,growth inhibition,[5]; [7],92% (active)
same,growth inhibition,[5]; [8],38% (inactive)
same,growth inhibition,[6]; [7],32% (inactive)
same,growth inhibition,[6]; [8],35% (inactive)
Cc1nc2ccc(Br)cc2c(=O)n1-c1ccc(NC2OC(CO)C(O)C(O)C2O)cc1 (centres undefined),growth inhibition,[1]; at 50.0 µM,49.9% (inactive) and -0.75% (inactive)
same,growth inhibition,[2]; at 50.0 µM,36.6% (inactive) and -23.4% (inactive)
same,growth inhibition,[3]; at 50.0 µM,-33.1% (inactive) and 0.7% (inactive)
same,growth inhibition,[4]; at 50.0 µM,-3.65% (inactive) and -35.2% (inactive)
same,growth inhibition,[5]; at 50.0 µM,-49.1% (inactive) and -7.65% (inactive)
same,growth inhibition,[6]; at 50.0 µM,-60.5% (inactive) and -10.8% (inactive)
COC1OC(COC(=O)NCCCCC(=O)C(F)(F)C(F)(F)C(F)(F)C(F)(F)C(F)(F)C(F)(F)C(F)(F)F)C(O)C(O)C1O (centres undefined),growth inhibition,[1]; at 50.0 µM,-34.9% (inactive) and -29.9% (inactive)
same,growth inhibition,[2]; at 50.0 µM,-22.2% (inactive) and -30.1% (inactive)
same,growth inhibition,[3]; at 50.0 µM,-10% (inactive) and -11.4% (inactive)
same,growth inhibition,[4]; at 50.0 µM,-2.5% (inactive) and -8.2% (inactive)
same,growth inhibition,[5]; at 50.0 µM,-18.4% (inactive) and -26.4% (inactive)
same,growth inhibition,[6]; at 50.0 µM,-2.9% (inactive) and -3.6% (inactive)
CC(C)C1C=C2CCC3C(C)(C(=O)O)CCCC3(C)C2CC1 (centres undefined),growth inhibition,[1]; at 50.0 µM,79.6% (active) and 46.2% (inactive)
same,growth inhibition,[2]; at 50.0 µM,68.2% (inactive) and 58.1% (inactive)
same,growth inhibition,[3]; at 50.0 µM,22.8% (inactive) and 48% (inactive)
same,growth inhibition,[4]; at 50.0 µM,73.7% (active) and 65.3% (inactive)
same,growth inhibition,[5]; at 50.0 µM,65.2% (inactive) and 44.9% (inactive)
same,growth inhibition,[6]; at 50.0 µM,81.7% (active) and 49.9% (inactive)
CC(C)c1ccc(C(=O)O)cc1,growth inhibition,[1]; at 50.0 µM,11.3% (inactive) and 24% (inactive)
same,growth inhibition,[2]; at 50.0 µM,-9.2% (inactive) and 12.3% (inactive)
same,growth inhibition,[3]; at 50.0 µM,9.55% (inactive) and 13.2% (inactive)
same,growth inhibition,[4]; at 50.0 µM,-8.2% (inactive) and 5.9% (inactive)
same,growth inhibition,[5]; at 50.0 µM,-9% (inactive) and 5.1% (inactive)
same,growth inhibition,[6]; at 50.0 µM,20.1% (inactive) and 22.2% (inactive)

# From PubChem BioAssay (NCI)
